Compound activity from PubChem BioAssay.
An excerpt weighted towards active compounds, which were near 8.1% of everything screened.
ELG1 DNA repair – qHTS screen for small molecules that inhibit ELG1-dependent DNA repair in human embryonic kidney (HEK293T) cells expressing luciferase-tagged ELG1 | HEK293T ELG1-luciferase reporter, luminescence, 16 h; DNA damage induced by 5-fluorouridine | AID 504467, 2011 | Potency, µM (titrated, usually from 46.1 µM), for inactives: at the highest dose activity change, negative = inhibition, usual class: inhibitors | 330,000 tested, 2.3% active; note: % is set by controls: 0 for no effect and ±100 for the full control effect; nearly all actives have a fitted effect of over 55% in size
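In this reporter screen, reduction of luminescence relative to DMSO vehicle indicated activity. Compounds and 5-fluorouridine were added together to 2,000 cells per well, incubated for 16 hr at 37 °C, then developed with ONE-Glo.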
MCF10A rerep – A quantitative high throughput screen for small molecules that induce DNA re-replication in MCF 10a normal breast cells. AID 624296, 2012. MCF 10A DNA re-replication, Hoechst nuclear intensity, 48 h. Potency, µM (top dose mostly 46.1 µM), for the others: at the top dose activity, positive = re-replication, most hits filed as activators. 350,000 tested, 2.9% active; note: % of control where 0% means no effect; nearly all actives have a fitted effect of over 50% in size
KB-V1 cytotox – qHTS assay for MDR1-selective chemotherapeutics: Primary screen using the drug-selected MDR subline cells KB-V1; Potency, µM (series often up to 46.1 µM), hits mostly cytotoxic; 400,000 tested, 3.4% active; KB-V1 MDR cells viability, CellTiter-Glo, 72 h; note: % is set by controls: 0 for no effect and ±100 for the full control effect; nearly all actives have a fitted effect of over 60% in size
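KB-V1 cells (P-gp-expressing MDR subline of KB-3-1) in phenol-red-free DMEM with 10% FBS were exposed to library compounds over a concentration series for 72 h at 37 degrees C. Viability read by CellTiter-Glo luminescence; concentration-effect curves fitted after normalization.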
SW480 rereplic – A quantitative high throughput screen for small molecules that induce DNA re-replication in SW480 colon adenocarcinoma cells; SW480 DNA re-replication, Hoechst DNA content imaging, 48 h; Potency, µM (titrated, usually from 46.1 µM), without a hit: top-dose re-replication activation, most hits filed as activators; 340,000 tested, 1.8% active; AID 624297, 2012; note: % of control where 0% means no effect; nearly all actives have a fitted effect of over 55% in size
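Readout is total intensity of Hoechst-stained nuclei, excited at 405 nm and collected at 500-530 nm. Compound treatment lasted 48 hr at 37 C in 5% CO2 before staining.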
KB-3-1 tox – qHTS assay for MDR1-selective chemotherapeutics: Primary screen using the parental adenocarcinoma cell KB-3-1 | KB-3-1 viability, CellTiter-Glo ATP luminescence, 72 h | Potency, µM (doses to about 46.1 µM), hits mostly cytotoxic | 400,000 tested, 1.4% active | AID 1347075, 2019; note: % is set by controls: 0 for no effect and ±100 for the full control effect; nearly all actives have a fitted effect of over 60% in size
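Screening of KB-3-1 cells (DMEM, 10% FBS, phenol-red free) ran from lowest to highest compound concentration; after 72 h at 37 °C viability was read luminescently and curves fitted.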
Starred values were filed as active, the others as inactive; i = inactive; ? = inconclusive; · = no result given; [ ] = another dose, or the depositor's remark. Calls come from the whole dose curve; as a rule, active = well fitted curve in the direction sought with a large enough effect; inconclusive = small, poorly fitted or top-dose-only effect, or another doubt; inactive = no such curve, though single readings can be large; an effect the other way counts as inactive or inconclusive. Potency is the fitted concentration of half-maximal effect.

SMILES	ELG1 DNA repair	MCF10A rerep	KB-V1 cytotox	SW480 rereplic	KB-3-1 tox
CCC(Sc1nnc2c3ccccc3n(CC)c2n1)C(=O)Nc1nnc(C(C)C)s1 (stereo not given)	·	·	i	·	i
CCN(CC)CCNc1ccc(C)c2sc3ccc(O)cc3c(=O)c12	·	5%	4.6µM*	?	?
CC[n+]1c(/C=C/N(C)c2ccccc2)oc2ccc(F)cc21	0%	?	i	?	5.8µM*
CCN(C(=O)COC(=O)c1ccccc1Nc1ccccc1)c1c(N)n(Cc2ccccc2)c(=O)[nH]c1=O	·	?	i	?	i
COc1ccc(-c2oc3ncn4nc(COc5ccc(Cl)cc5)nc4c3c2-c2ccc(OC)cc2)cc1	·	·	i	·	i
CCCCn1c(SCC(=O)c2c(N)n(C3CC3)c(=O)[nH]c2=O)nc2cc(S(N)(=O)=O)ccc21	-1%	4%	i	-1%	i
CN(C)/N=C/C=C1\CC/C(=C\c2ccc(Br)cc2)C1=O	?	-2%	i	?	i
COc1ccc2nc3cc(Cl)ccc3c(C#N)c2c1	7%	25%	i	21µM*	i
Cc1cccc(Nc2nnc(-c3ccc(C)c(S(=O)(=O)NCC4CCCO4)c3)c3ccccc23)c1 (stereo not given)	·	·	i	·	i
C(=C1C=c2ccccc2=C1)c1ccc(N=Nc2ccc(C=C3C=c4ccccc4=C3)cc2)cc1	·	·	i	·	i
CSc1nc(SCCO)c2sc3nc(-c4ccco4)c4c(c3c2n1)CC(C)(C)OC4	9%	13µM*	i	5%	?
O=[N+]([O-])c1ccc2nc(SCc3ccccc3Cl)sc2c1	14%	13µM*	i	19%	i
COCCNC(=O)C1(C)CCCN(Cc2ccc(OC)cc2)C1 (stereo not given)	·	·	i	·	i
Cc1[nH][nH]c(=O)c1C(c1c(C)[nH][nH]c1=O)c1cn(Cc2cccc3ccccc23)c2ccccc12	-16%	?	21µM*	?	?
COc1ccc2c(c1)c(=O)c(C(=O)c1ccc(F)cc1)cn2CC(=O)Nc1ccc2c(c1)OCCO2	·	·	i	·	i
CCC(CC)C(=O)Nc1ccc(OCc2cc(=O)n3ccc(C)cc3n2)cc1	·	·	i	·	i
Cc1cc(NC(=O)CSc2nnc(-c3ccoc3C)o2)no1	11%	24%	i	21µM*	i
COC(=O)[C@@]12C[C@@H](CC(=O)NCCC(C)C)C(=O)N(Cc3cccc4ccccc34)C1=CCC(C)(C)C2	·	·	21µM*	·	21µM*
CCC(Sc1nnnn1-c1ccccc1)C(=O)Nc1nc2ccccc2s1 (stereo not given)	?	?	i	0%	i
c1ccc(CCn2c(SCc3ccccc3)nnc2-c2ccncc2)cc1	?	-3%	i	-4%[9.22 µM]	i
Cc1nc2scc(C)n2c(=O)c1S(=O)(=O)N1CCN(c2cccc(C(F)(F)F)c2)CC1	-19%	11%	?	0%	i
O=c1cc(C(Cl)(Cl)Cl)oc2c1ccc1ccccc12	15%	8.2µM*	i	13µM*	?
O=C(NCc1cccs1)C1CC(c2ccc(Cl)c(Cl)c2)=NO1 (stereo not given)	-8%	2.3µM*	i	-4%	i
CCN(CC)C(=O)c1csc(Nc2ccc(C)cc2)n1	14%	0%	15µM*	-8%	i
CCc1ccc(NC(=O)Cn2ncc3c(C)n(Cc4cccc(Cl)c4)c(C)c3c2=O)cc1	·	·	i	·	i
COc1ccccc1OC(C)C(=O)Nc1c(C(=O)c2ccc(Cl)cc2)oc2ccccc12 (stereo not given)	·	·	?	·	i
CC(=O)c1cc(F)c(N2CCOCC2)cc1C	22%	-2%	?	-5%	i
CCCCN1C(=O)C(CC(=O)NCc2cccc3ccccc23)CC(C(=O)N(C)C)=C1C (stereo not given)	·	·	?	·	i
